# Inconclusive results are not listed. Active and inactive are the calls of the source. How the source made its calls, unless noted: active means hit-call score of the fitted dose curve at least 0.9, where 1 is the maximum; inconclusive means response in the unintended direction; inactive means score below 0.9.
# What was measured:
# [1] = molecular target: Estrogen receptor (Homo sapiens) (UniProt P03372); assay: OT_ER_ERaERa_1440: Odyssey Thera (OT) 24-hour HEK293T Protein-Complementation Assay for Estrogen Receptor-alpha/-alpha Homodimer (AID 2283349);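 further: hits raise fluorescence above DMSO for agonists and antagonists alike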
# Outline: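 HEK293T, stable ERα LBD (aa 310-547) homodimer PCA; 24 h compound exposure; mean fluorescence intensity (nuclear for agonists, nuclear plus cytoplasmic for antagonists) vs vehicle; positive fitting direction, DMSO baseline.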
# [2] = molecular target: Estrogen receptor (Homo sapiens) (UniProt P03372); assay: OT_ER_ERaERa_0480: Odyssey Thera (OT) 8-hour HEK293T Protein-Complementation Assay for Estrogen Receptor-alpha/-alpha Homodimer (AID 2283351);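 further: rise in fluorescence from reassembled reporter fragments on ERα LBD homodimer in nucleus or whole cell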
# Outline: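 Measures ERα LBD (aa 310-547) homodimer complementation in stably transfected HEK293T at 8 h post-dose, with fluorescence intensity quantified on a laser scanning cytometer relative to DMSO controls.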
# [3] = molecular target: T1, Estrogen receptor (Homo sapiens) + Estrogen receptor beta (Homo sapiens) (UniProt P03372+Q92731); assay: OT_ER_ERaERb_0480: Odyssey Thera (OT) 8-hour HEK293T Protein-Complementation Assay for Estrogen Receptor-alpha/-beta Heterodimer (AID 2283352)
# Outline: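 Compound added to HEK293T cells carrying split-reporter-tagged ER-alpha and ER-beta LBDs, incubated 8 hours, then imaged by laser scanning cytometer. Signal rise in nucleus, or nucleus and cytoplasm, over vehicle was fitted in the positive direction.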
# [4] = molecular target: T1, Estrogen receptor (Homo sapiens) + Estrogen receptor beta (Homo sapiens); assay: OT_ER_ERaERb_1440: Odyssey Thera (OT) 24-hour HEK293T Protein-Complementation Assay for Estrogen Receptor-alpha/-beta Homodimer (AID 2283356);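 further: heteromer of ER alpha and ER beta binding domains; hits raise reporter fluorescence and both agonists and antagonists give an increase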
# Outline: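 Stable HEK293T PCA line, ERα LBD 310-547 + ERβ LBD 263-489 fused to reporter fragments; 24 h treatment; fluorescence read by laser scanning cytometry; positive fitting direction relative to DMSO.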
# [5] = molecular target: Estrogen receptor beta (Homo sapiens) (UniProt Q92731); assay: OT_ER_ERbERb_0480: Odyssey Thera (OT) 8-hour HEK293T Protein-Complementation Assay for Estrogen Receptor-beta/-beta Homodimer (AID 2283357);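 further: active means signal gain over DMSO baseline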
# Outline: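 ER-beta LBD homodimer PCA stably expressed in HEK293T; 8 h compound exposure, then formaldehyde fixation and Draq5 staining. Gain in nuclear/cytoplasmic fluorescence intensity versus DMSO vehicle, read on laser scanning cytometer.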
# [6] = molecular target: Estrogen receptor (Homo sapiens) (UniProt P03372); assay: OT_ERa_GFPERaERE_0480: Odyssey Thera (OT) 8-hour HeLa Transcription Induction Assay for Estrogen Receptor (AID 2283381; active means hit-call score of the fitted dose curve at least 0.9, where 1 is the maximum; inactive means score below 0.9)
# Outline: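 An 8 h HeLa transcription-induction format with a GFP reporter under ERE control, read by fluorescence microscopy; single endpoint fitted positively with DMSO as baseline.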
# [7] = molecular target: Estrogen receptor (Homo sapiens) (UniProt P03372); assay: OT_ERa_GFPERaERE_0120: Odyssey Thera (OT) 2-hour HeLa Transcription Induction Assay for Estrogen Receptor (AID 2283382)
# Outline: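 Two-hour compound treatment of HeLa cells preceded microscopy imaging of an inducible fluorescent reporter. Image-based quantification gave one endpoint, analysed for signal increase relative to DMSO controls.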
# [8] = molecular target: Retinoic acid receptor RXR-alpha (Homo sapiens) (UniProt P19793); assay: OT_NURR1_NURR1RXRa_0480: Odyssey Thera (OT) 8-hour HEK293T Protein Complementation Assay for Nurr1/retinoid X receptor (RXR) (AID 2283385)
# Outline: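 Gain in fluorescent complementation signal over DMSO, measured 8 hours after chemical dosing of human kidney HEK293T cells, indicated enhanced Nurr1–RXRα association.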
# [9] = molecular target: Retinoic acid receptor RXR-alpha (Homo sapiens) (UniProt P19793); assay: OT_NURR1_NURR1RXRa_1440: Odyssey Thera (OT) 24-hour HEK293T Protein Complementation Assay for Nurr1/retinoid X receptor (RXR) (AID 2283386)
# Outline: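 Cell-based binding reporter: HEK293T cells, 24 h exposure, fluorescence-detected fragment complementation, DMSO as baseline.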
# [10] = molecular target: Peroxisome proliferator-activated receptor gamma (Homo sapiens) (UniProt P37231); assay: OT_PPARg_PPARgSRC1_0480: Odyssey Thera (OT) 8-hour Protein-Complementation Assay for Peroxisome Proliferator-activated Receptor Gamma / SRC-1 Co-activator (AID 2283387);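 further: nuclear to cytoplasmic split Venus YFP fluorescence ratio reporting PPARg SRC-1 interaction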
# Outline: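 Read-out: 488 nm N/C fluorescence ratio from complemented Venus YFP fragments, ≥350 cells per image, gain-of-signal fitted against DMSO baseline. Fusions of PPARg/SRC-1 with IFP1/IFP2 expressed transiently in HEK293T; compounds applied 8 h.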
# [11] = molecular target: Peroxisome proliferator-activated receptor gamma (Homo sapiens) (UniProt P37231); assay: OT_PPARg_PPARgSRC1_1440: Odyssey Thera (OT) 24-hour Protein-Complementation Assay for Peroxisome Proliferator-activated Receptor Gamma/ SRC-1 Co-activator (AID 2283388);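 further: nuclear to cytoplasmic ratio of reconstituted Venus YFP fluorescence in fixed imaged cells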
# Outline: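 Protein-fragment complementation between PPARg and coactivator SRC-1 was measured by fluorescence imaging in transiently transfected HEK293T cells after 24 h treatment. Signal was quantified as N/C ratio in the 488 nm channel, with DMSO as negative control.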
# [12] = read-out: Fatty acid synthase (Homo sapiens) (UniProt P49327); assay: LTEA_HepaRG_FASN: Life Technologies and Expression Analysis (LTEA) Assay for Fatty Acid Synthase (FASN) using HepaRG (AID 2283448; active means hit-call score of the fitted dose curve at least 0.9, where 1 is the maximum; inactive means score below 0.9); conditions: mRNA level, 48 h; actives raise or lower the signal
# Outline: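 In human HepaRG cultures, 48 h chemical exposure (up to 100 uM, 0.5% DMSO) preceded TaqMan qRT-PCR of FASN.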
# [13] = read-out: Cyclin D2 (CCND2), CCND2 (gene 894); assay: LTEA_HepaRG_CCND2: Life Technologies and Expression Analysis (LTEA) Assay for Cyclin D2 (CCND2) using HepaRG (AID 2283449; active means hit-call score of the fitted dose curve at least 0.9, where 1 is the maximum; inactive means score below 0.9); conditions: mRNA level, 48 h; actives raise or lower the signal
# Outline: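 CCND2 transcript levels, quantified by qRT-PCR and normalised to three housekeeping genes, were fitted bidirectionally against 0.5% DMSO. HepaRG cultures were dosed 48 h in duplicate with an 8-point half-log series up to 100 uM.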
# [14] = read-out: Cyclin Dependent Kinase Inhibitor 1A (CDKN1A), CDKN1A (gene 1026); assay: LTEA_HepaRG_CDKN1A: Life Technologies and Expression Analysis (LTEA) Assay for Cyclin Dependent Kinase Inhibitor 1A (CDKN1A) using HepaRG (AID 2283450; active means hit-call score of the fitted dose curve at least 0.9, where 1 is the maximum; inactive means score below 0.9); conditions: mRNA level, 48 h; actives raise or lower the signal
# Outline: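 Read-out is CDKN1A mRNA by TaqMan qRT-PCR, normalized to three housekeeping genes and fitted in both directions against the DMSO baseline. Human HepaRG cells were treated 48 h with test chemicals up to 100 uM in half-log steps, 0.5% DMSO.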
# [15] = read-out: Cyclin D1 (CCND1), CCND1 (gene 595); assay: LTEA_HepaRG_CCND1: Life Technologies and Expression Analysis (LTEA) Assay for Cyclin D1 (CCND1) using HepaRG (AID 2283451; active means hit-call score of the fitted dose curve at least 0.9, where 1 is the maximum; inactive means score below 0.9); conditions: mRNA level, 48 h; actives raise or lower the signal
# Outline: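 HepaRG plated 48 h, medium switched to serum-free induction medium, chemicals added in duplicate (top 100 uM, half-log steps, 0.5% DMSO) for 48 h, cells lysed, RNA measured by TaqMan qRT-PCR.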
# [16] = read-out: catalase (CAT), CAT (gene 847); assay: LTEA_HepaRG_CAT: Life Technologies and Expression Analysis (LTEA) Assay for catalase (CAT) using HepaRG (AID 2283452; active means hit-call score of the fitted dose curve at least 0.9, where 1 is the maximum; inactive means score below 0.9); conditions: mRNA level, 48 h; actives raise or lower the signal
# Outline: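 Expression of CAT was quantified by TaqMan qRT-PCR with ACTB/GAPDH/POLR2A normalization after 48 h chemical exposure of HepaRG. Eight-point half-log series, top 100 uM, in 0.5% DMSO; gain or loss fitted against vehicle.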
# [17] = read-out: flavin-containing dimethylaniline monooxygenases 3 (FMO3), FMO3 (gene 2328); assay: LTEA_HepaRG_FMO3: Life Technologies and Expression Analysis (LTEA) Assay for flavin-containing dimethylaniline monooxygenases 3 (FMO3) using HepaRG (AID 2283453; active means hit-call score of the fitted dose curve at least 0.9, where 1 is the maximum; inactive means score below 0.9); conditions: mRNA level, 48 h; actives raise or lower the signal
# Outline: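 Eight-point concentration-response in serum-free HepaRG cultures (top 100 uM, 0.5% DMSO, 48 h). Read-out: FMO3 mRNA level normalized to three endogenous control genes, fitted bidirectionally versus vehicle.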
# [18] = read-out: Cytochrome P450 (CYP1A1), CYP1A1 (gene 1543); assay: LTEA_HepaRG_CYP1A1: Life Technologies and Expression Analysis (LTEA) Assay for Cytochrome P450 (CYP1A1) using HepaRG (AID 2283454; active means hit-call score of the fitted dose curve at least 0.9, where 1 is the maximum; inactive means score below 0.9); conditions: mRNA level, 48 h; actives raise or lower the signal
# Outline: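 HepaRG, 48 h post-plating switched to serum-free induction medium; 8-pt conc-response (top 100 uM, half-log, 0.5% DMSO), duplicates, 48 h. Lysis in RLT, TaqMan qRT-PCR for CYP1A1; gain or loss vs DMSO.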
# Chain of Peroxisome proliferator-activated receptor gamma (Homo sapiens) (P37231 whole entry, looked up, the tested form may be a part): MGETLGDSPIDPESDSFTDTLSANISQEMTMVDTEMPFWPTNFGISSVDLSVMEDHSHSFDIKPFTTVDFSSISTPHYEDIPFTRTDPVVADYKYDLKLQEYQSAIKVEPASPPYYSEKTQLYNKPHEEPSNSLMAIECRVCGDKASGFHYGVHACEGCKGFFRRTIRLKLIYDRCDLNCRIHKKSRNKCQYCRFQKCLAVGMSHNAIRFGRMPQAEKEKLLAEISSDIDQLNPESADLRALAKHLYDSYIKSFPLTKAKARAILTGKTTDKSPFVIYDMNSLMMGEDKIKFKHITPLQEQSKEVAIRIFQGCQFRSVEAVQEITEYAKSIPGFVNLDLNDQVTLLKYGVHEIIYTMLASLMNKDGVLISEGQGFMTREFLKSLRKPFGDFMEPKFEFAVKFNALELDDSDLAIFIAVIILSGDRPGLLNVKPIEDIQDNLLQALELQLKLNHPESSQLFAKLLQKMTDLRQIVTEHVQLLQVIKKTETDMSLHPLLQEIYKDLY
# Chain of Retinoic acid receptor RXR-alpha (Homo sapiens) (P19793 whole entry, looked up, the tested form may be a part): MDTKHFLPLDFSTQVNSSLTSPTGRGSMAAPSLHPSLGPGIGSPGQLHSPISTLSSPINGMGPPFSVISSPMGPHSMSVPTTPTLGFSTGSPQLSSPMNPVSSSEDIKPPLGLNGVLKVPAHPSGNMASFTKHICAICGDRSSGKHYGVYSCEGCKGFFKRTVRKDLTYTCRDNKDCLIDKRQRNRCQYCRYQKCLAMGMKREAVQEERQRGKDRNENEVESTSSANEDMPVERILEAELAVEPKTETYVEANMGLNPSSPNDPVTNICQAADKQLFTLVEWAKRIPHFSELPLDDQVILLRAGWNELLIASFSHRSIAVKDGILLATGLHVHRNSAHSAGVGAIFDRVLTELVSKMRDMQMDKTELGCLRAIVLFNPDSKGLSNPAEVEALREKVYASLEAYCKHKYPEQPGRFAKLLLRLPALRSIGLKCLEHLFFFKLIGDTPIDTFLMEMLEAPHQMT
# Chain of Estrogen receptor (Homo sapiens) (P03372 whole entry, looked up, the tested form may be a part): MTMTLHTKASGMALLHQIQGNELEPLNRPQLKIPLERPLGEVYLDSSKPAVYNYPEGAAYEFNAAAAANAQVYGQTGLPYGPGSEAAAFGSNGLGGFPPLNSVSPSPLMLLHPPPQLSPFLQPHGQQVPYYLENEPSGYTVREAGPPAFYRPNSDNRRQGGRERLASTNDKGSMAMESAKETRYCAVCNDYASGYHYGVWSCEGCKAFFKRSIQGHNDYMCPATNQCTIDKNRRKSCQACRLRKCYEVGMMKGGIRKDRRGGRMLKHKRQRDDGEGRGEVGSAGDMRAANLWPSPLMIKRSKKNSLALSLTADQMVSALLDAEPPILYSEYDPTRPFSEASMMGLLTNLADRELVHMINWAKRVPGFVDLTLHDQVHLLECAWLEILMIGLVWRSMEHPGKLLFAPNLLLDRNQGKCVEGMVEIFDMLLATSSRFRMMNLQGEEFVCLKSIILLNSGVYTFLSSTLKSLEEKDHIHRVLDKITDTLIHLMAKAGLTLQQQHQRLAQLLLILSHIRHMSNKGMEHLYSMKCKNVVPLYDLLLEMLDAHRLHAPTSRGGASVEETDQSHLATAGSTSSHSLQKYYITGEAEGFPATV
# T1 sequence (P03372 whole entry, looked up): as the sequence (P03372 whole entry, looked up, the tested form may be a part) above
# T1 sequence (Q92731 whole entry, looked up): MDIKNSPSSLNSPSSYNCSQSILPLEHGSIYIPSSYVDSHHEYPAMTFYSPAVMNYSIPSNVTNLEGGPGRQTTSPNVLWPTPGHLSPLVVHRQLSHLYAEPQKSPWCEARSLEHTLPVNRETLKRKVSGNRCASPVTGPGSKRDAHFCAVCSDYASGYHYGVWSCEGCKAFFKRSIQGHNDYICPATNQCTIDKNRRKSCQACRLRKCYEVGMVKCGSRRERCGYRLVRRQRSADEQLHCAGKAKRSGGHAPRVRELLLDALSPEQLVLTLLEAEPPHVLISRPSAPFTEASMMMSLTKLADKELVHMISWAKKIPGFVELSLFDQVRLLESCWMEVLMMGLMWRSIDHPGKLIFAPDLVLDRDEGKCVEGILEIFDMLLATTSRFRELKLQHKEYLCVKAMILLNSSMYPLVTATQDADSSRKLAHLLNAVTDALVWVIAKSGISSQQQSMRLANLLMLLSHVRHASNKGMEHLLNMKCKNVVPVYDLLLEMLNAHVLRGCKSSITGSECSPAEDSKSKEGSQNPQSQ
# Chain of Estrogen receptor beta (Homo sapiens) (Q92731 whole entry, looked up, the tested form may be a part): as the sequence (Q92731 whole entry, looked up) above
# Chain of Fatty acid synthase (Homo sapiens) (P49327 whole entry, looked up): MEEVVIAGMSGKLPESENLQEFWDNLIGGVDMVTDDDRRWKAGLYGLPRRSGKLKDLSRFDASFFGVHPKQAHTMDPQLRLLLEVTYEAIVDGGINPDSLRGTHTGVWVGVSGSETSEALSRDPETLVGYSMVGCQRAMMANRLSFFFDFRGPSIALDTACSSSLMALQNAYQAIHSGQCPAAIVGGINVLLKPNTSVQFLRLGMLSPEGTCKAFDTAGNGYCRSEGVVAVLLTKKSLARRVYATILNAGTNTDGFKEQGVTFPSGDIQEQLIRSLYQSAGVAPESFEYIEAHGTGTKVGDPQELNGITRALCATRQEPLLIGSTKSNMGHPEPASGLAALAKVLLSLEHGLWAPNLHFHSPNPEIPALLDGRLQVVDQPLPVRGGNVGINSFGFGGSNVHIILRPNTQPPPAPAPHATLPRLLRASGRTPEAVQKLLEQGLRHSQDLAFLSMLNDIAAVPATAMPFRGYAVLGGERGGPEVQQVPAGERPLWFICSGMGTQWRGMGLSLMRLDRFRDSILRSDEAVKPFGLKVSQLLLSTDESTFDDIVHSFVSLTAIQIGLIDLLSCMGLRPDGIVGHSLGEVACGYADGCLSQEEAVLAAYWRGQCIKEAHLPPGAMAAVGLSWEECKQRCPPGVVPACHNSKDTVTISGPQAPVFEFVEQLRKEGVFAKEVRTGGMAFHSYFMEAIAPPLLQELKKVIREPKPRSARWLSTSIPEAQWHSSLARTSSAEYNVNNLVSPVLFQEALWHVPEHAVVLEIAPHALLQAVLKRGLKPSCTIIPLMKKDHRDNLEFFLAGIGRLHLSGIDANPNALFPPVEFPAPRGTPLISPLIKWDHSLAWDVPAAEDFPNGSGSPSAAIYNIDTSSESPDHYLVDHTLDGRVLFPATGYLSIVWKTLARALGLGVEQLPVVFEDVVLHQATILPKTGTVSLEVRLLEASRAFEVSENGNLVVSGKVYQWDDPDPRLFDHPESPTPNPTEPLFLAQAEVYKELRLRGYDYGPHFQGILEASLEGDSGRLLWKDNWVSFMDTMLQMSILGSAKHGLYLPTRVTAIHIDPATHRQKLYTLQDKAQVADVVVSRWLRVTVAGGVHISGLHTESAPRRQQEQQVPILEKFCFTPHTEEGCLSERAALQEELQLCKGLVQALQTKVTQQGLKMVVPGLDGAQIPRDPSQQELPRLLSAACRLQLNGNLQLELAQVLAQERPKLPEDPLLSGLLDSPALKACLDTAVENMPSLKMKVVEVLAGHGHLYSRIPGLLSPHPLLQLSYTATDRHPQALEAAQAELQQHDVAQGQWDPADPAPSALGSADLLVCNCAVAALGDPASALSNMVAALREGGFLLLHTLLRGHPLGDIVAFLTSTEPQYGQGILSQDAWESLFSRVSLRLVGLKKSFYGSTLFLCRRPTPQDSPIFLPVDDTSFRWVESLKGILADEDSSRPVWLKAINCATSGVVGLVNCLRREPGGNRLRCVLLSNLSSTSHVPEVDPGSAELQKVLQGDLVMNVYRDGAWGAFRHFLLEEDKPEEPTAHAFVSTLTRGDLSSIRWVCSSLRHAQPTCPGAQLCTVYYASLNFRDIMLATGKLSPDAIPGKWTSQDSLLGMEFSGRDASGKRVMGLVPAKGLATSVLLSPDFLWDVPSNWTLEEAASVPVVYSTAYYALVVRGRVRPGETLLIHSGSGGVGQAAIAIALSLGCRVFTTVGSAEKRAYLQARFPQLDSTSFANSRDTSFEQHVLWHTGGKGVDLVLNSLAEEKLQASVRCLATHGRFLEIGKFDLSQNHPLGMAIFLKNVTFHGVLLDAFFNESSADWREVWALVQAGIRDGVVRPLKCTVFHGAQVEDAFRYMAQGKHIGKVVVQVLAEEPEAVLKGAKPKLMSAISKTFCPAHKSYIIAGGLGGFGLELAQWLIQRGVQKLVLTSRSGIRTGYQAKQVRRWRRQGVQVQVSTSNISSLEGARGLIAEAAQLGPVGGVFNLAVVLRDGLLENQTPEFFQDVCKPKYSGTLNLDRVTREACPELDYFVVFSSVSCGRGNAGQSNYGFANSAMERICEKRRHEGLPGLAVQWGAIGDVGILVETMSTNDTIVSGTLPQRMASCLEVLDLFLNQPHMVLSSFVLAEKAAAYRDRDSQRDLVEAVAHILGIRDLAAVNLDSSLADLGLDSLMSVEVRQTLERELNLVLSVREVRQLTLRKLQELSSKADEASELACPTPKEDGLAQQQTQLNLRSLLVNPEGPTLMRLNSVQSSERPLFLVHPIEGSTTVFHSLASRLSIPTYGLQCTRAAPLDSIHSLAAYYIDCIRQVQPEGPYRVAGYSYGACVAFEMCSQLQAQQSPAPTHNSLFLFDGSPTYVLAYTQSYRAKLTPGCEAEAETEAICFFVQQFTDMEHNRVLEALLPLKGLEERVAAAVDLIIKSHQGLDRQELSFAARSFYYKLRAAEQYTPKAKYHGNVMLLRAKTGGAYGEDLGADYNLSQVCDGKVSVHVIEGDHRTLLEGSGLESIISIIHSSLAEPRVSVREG
smiles,measurement,setting,value
c1cc[n+]2c(c1)-c1cccc[n+]1CC2,outcome,[1],inactive
same,outcome,[2],inactive
same,outcome,[3],inactive
same,outcome,[4],inactive
same,outcome,[5],inactive
same,outcome,[6],inactive
same,outcome,[7],inactive
same,outcome,[8],inactive
same,outcome,[9],inactive
same,outcome,[10],inactive
same,outcome,[11],inactive
same,outcome,[12],inactive
same,outcome,[13],inactive
same,outcome,[14],inactive
same,outcome,[15],inactive
same,outcome,[16],inactive
same,outcome,[17],inactive
same,AC50,[18],22.4 µM (active)

# — PubChem BioAssay (EPA / NIEHS)
